Measurements reported in PubChem BioAssay AID686978 (National Center for Advancing Translational Sciences (NCATS), 2013).
The campaign covered roughly 420,000 compounds. About 64,000 (15%) were called active. Roughly 27% stayed inconclusive and do not appear here. The call rests on the fitted dose curve; in most records, active means well fitted inhibition curve with a large enough effect; inconclusive means small, poorly fitted or top-dose-only effect; inactive means flat fitted curve, though single readings scatter. The list is a sample of the results. Where a call stands in place of a potency, no number is given.

Assay: qHTS for Inhibitors of human tyrosyl-DNA phosphodiesterase 1 (TDP1): qHTS in cells in absence of CPT; further: nearly all actives have a fitted effect of over 55% in size
Settings: DT40 Tdp1-/- hTDP1 cells, no CPT, ATP luminescence, 48 h; activity change, negative = growth inhibition: at 46.2 µM (top of the series)
Outline: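 Growth kinetics read by CellTiter-Glo luminescence after ≥48 hr at 37 °C. Cells: DT40 Tdp1-/- stably carrying human TDP1, 400 per well, compound exposure in the absence of CPT (DMSO vehicle).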
Potency means the concentration at half of the fitted maximal effect.

Structure (SMILES)	Potency
COCCN(C(=O)COC(=O)Cc1cccc(OC)c1)c1c(N)n(Cc2ccccc2)c(=O)[nH]c1=O	inactive
O=C(CCCN1C(=O)c2ccccc2C1=O)Oc1ccc(Cl)cc1	inactive
Cc1ccc(S(=O)(=O)NCCCn2ccnc2)cc1C(=O)NC(C)C	inactive
CCCC(C(=O)N1CCOCC1)N1C(=O)C2C3C=CC(C3)C2C1=O (centres undefined)	inactive
Cc1ccc(CC2C(=O)N(c3ccc(F)cc3)C(=O)C2C)cc1 (centres undefined)	inactive
COc1ccc(Br)c2c1C(=O)CC2	inactive
Cc1ccc(S(=O)(=O)/N=C(/Nc2ccc3[nH]c(=O)[nH]c3c2)c2ccccc2)cc1	inactive
CCN(CC(=O)Nc1ccc2c(c1)OCO2)S(=O)(=O)c1ccccc1	inactive
Nc1ncc(S(=O)(=O)Nc2ccc(OC(F)(F)F)cc2)cn1	inactive
Cc1cc(C)cc(Oc2c(C(F)(F)F)oc3cc(OCC(=O)O)ccc3c2=O)c1	inactive
CCc1ccc(NS(=O)(=O)c2ccc3[nH]cc(C(=O)NCCc4cccc(C)c4)c(=O)c3c2)cc1	inactive
CCCCN(CCCC)CCCNC(=O)CN1C(=O)COc2ccc(S(=O)(=O)N3CCC(C)CC3)cc21	9.2 µM (active)
Cc1ccc(CCNC(=O)c2ccc3c(c2)N(Cc2cc(C)ccc2C)C(=O)c2ccccc2S3=O)cc1 (centres undefined)	11.6 µM (active)
CCCOC(=O)CC1C(=O)NCCN1Cc1ccc(F)cc1 (centres undefined)	inactive
S=C1Nc2cc(Cl)ccc2Sc2ccccc21	inactive
CCCc1c(C)nc2c(Br)cccc2c1Cl	inactive
COC(=O)Cn1cc(C(=O)c2cccs2)c2ccccc21	inactive
COc1ccc2c(c1OC)C(=O)OC2Nc1nc(-c2ccccc2)cs1 (centres undefined)	1.84 µM (active)
Cc1cc(C)c(NC(=O)CN2CCOCCOCCOCCOCC2)c(C)c1	inactive
CN1CCN(S(=O)(=O)c2cccc(C(=O)O)c2)CC1	inactive
CC1CCc2c(sc(NC(=O)c3ccc(Cn4cc(Br)cn4)o3)c2C(N)=O)C1 (centres undefined)	inactive
COc1ccc(OCCCC(=O)Oc2ccc(OC)cc2)cc1	inactive
CC(C)C(C(=O)NCc1ccco1)N(CC1CCCO1)C(=O)CNS(=O)(=O)c1ccc(F)cc1 (centres undefined)	inactive
Cc1cc(NC(=O)CCC2COc3ccccc3O2)no1 (centres undefined)	inactive
Cc1cc(C)n(CC(O)CN(c2ccccc2)S(=O)(=O)c2ccc3ccccc3c2)n1 (centres undefined)	23.1 µM (active)
COc1ccccc1N1CCN(C(=O)CSc2ncnc3c2cnn3-c2ccc(C)c(C)c2)CC1	23.1 µM (active)
O=C(Nc1cccc(F)c1)c1cc(-c2ccco2)nc2ccccc12	inactive

Structure (SMILES)	Potency
CC(C)n1c(NCc2c[nH]c3ccccc23)nc2ccccc21	13 µM (active)
O=C(NCc1cccnc1)c1ccc2nc([C@@H]3O[C@H](CO)[C@H](O)[C@H](O)[C@H]3O)[nH]c2c1	inactive
C#CCOCCOCCOCCNc1nc(N2CCN(C(=O)Cn3cc(CCCCN)nn3)CC2)nc(N2CCN(C(=O)[C@H](CCCCN)n3cc(CCC(=O)O)nn3)CC2)n1	inactive
O=C(c1ccc2c(c1)OCCO2)C1CCN(S(=O)(=O)c2cccc(F)c2)CC1	inactive
COc1ccc(NC(=O)C2CCCN(S(=O)(=O)c3c(C)[nH]c(=O)[nH]c3=O)C2)c(OC)c1 (centres undefined)	inactive
O=C1OCCN1C(=O)[C@H]1[C@H](c2ccccc2)C(c2ccc(F)cc2)=NN1c1ccccc1	inactive
COc1ccc(N2CC(C(=O)NCCN3C(=O)S/C(=C\c4cccnc4)C3=O)CC2=O)c(OC)c1 (centres undefined)	inactive
O=C(COc1ccc2ccc(=O)oc2c1)NCC(O)c1ccccc1 (centres undefined)	inactive
COC(=O)C[C@H]1C[C@@H]2c3cc(NC(=O)Nc4ccccc4)ccc3O[C@@H]2[C@@H](CO)O1	inactive
Cc1[nH]c(=O)c(C(=O)/C=C/c2ccccc2)c2c1CCCC2	5.8 µM (active)
COc1ccc2c(c1)cc1n2CCN=C1NN	inactive
O=C1c2ccccc2C(=O)C1c1ccccc1F	inactive
O=C(NCc1ccccc1)c1cc(-c2cccc(Cl)c2)on1	inactive
CCc1cccc(CC)c1NC(=O)COc1ccccc1C(=O)c1cc(C#N)c(=O)n(C2CCCCC2)c1	16.4 µM (active)
Cc1cccc(-n2ncc(C(=O)N3CCc4ccccc4C3)c2C2CCN(C(=O)OC(C)(C)C)CC2)c1	inactive
COc1cc(OC)cc(-c2c(C#Cc3ccsc3)c3cc(-c4ccc(SC)cc4)ccc3n2C)c1	inactive
COCCCNS(=O)(=O)c1cccc(S(=O)(=O)c2cccc(S(=O)(=O)NCCCOC)c2)c1	inactive
O=C(OCC(=O)N1CCN(c2ccccc2)CC1)c1ccc([N+](=O)[O-])s1	4.61 µM (active)
COc1ccc(Cl)cc1NC(=O)COC(=O)C(CC(C)C)N1C(=O)C2CC=CCC2C1=O (centres undefined)	18.4 µM (active)
CC(=NNC(=O)c1ccncc1)c1ccc(Cl)c(Cl)c1	inactive
COc1ccc(OCCC(=O)c2ccc(OC)cc2)cc1	2.59 µM (active)
O=C1OCC2=C1C(c1ccccc1)CC(=O)N2c1cccc(F)c1 (centres undefined)	inactive
CCOC(=O)C1CCN(S(=O)(=O)c2ccc3c(c2)N(C)C(=O)CC(=O)N3C)CC1	inactive
COc1ccc(OC)c(-n2c(-c3ccn[nH]3)n[nH]c2=S)c1	inactive
O=C(NCc1cccs1)C1CCN(S(=O)(=O)c2ccc(Cl)cc2)CC1	inactive
Cc1nc2ccc(NC(=O)C3CCCCC3)cc2s1	inactive
O=C(CCN1C(=O)[C@@H]2Cc3ccccc3CN2C1=O)NCc1ccccc1	inactive
